The values below come from PubChem BioAssay AID1508600 (Functional Genomics Laboratory (NCATS/FGL), 2020).

The campaign covered roughly 53,000 sequences. About 3,700 (7%) were called active. The entries come from a sample that favours actives as a whole. Unmarked numbers belong to inactive results.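 Rule for the calls: active = gene knockdowns whose robust z-score for IL-1 alpha signal is at least 2 or at most -2, so actives lie on both sides; inactive = the rest.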

A short description of this assay: Components of the Cytosolic LPS Sensing Pathway: Gene Identification via Genome-wide siRNA Screen.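 Note: robust z of the log signal after scaling to non-targeting control siRNA wells of the plate.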 As to conditions: RAW264.7 macrophages, IL-1a HTRF, actives lie on both sides, screened at 100 nM (by protocol), cells primed 5 h with Pam3CSK4 first. Summed up: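 Mouse macrophage line RAW264.7 is transfected with siRNA (100 nM final), grown 48h, primed with TLR ligand Pam3CSK4 5 h and given intracellular LipidA 24 h. IL-1a in supernatant is read by HTRF and viability by luminescence.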
Consider GGCCAUAAAAUGGUAGUAUTT against Trim36, for which the z-score was 0.0952.

Consider GCAACAUAUGUUCAAGAUCTT against Ccdc163, for which the z-score is 0.53. In the case of GGUGGAUAGAGCAAUUGAATT against Jph1, the z-score is 1.5.

As for GGAGAAGGAUUAUACCAGUTT against Rfesd, the z-score was 2.2 (active). With GGAAGAAACUGAGAAACUGTT against Fam205c, the z-score is 0.48. Take GGUACAGACCUUUGAAAUATT against Apobec2: the z-score was -0.125. For the sequence GGCAGCCAAGAGAUUGAAUTT against Suclg2, the z-score was 1.09. GGAGCUUACAUGGUCCCUATT against Prss37: the z-score is -0.238. On to GGAGCAGUCUAUCUUUGGUTT against Dbn1, for which the z-score was 1.3. For GGUCUGUCUCCAGAUUGCUTT against Olfr56, the z-score is -1.73. Turning to GGGUACAAAGCAACAUUGGTT against Disp1, the z-score is 4.2 (active). As for GCAACCGCGUCACAUUGAATT against Bicc1, the z-score is 0.655. Take GGAACAGAAGUCAAGUGGATT against Acsm5: the z-score is 2.69 (active). Next, GCUGACUAAGGCUUGUAAUTT against Hrnr: -0.194; CGUUUGAUGAGACCAUGUATT against Vwf: -0.459. As for GGCCUUAGAACAAGGAAUATT against Cdk7, the z-score is -0.769. In the case of GCCAGUGCUGGUUUGAAAUTT against Clip4 it was 1.67.

On to GCUUUGGACAAUAAGAAGUTT against Cdkl1, for which the z-score was -0.838. As for GGAACGUAUACCUAUACCCTT against Huwe1, the z-score was -0.263. CCCAGUUCUGUCCUACUUATT against Efcab6: the z-score is -2.79 (active). In the case of GCCCACGUACAGAAAACAGTT against Aox2, the z-score was -1.72. Take GGAGCUCAUUAGCAAAUAUTT against Olfm5: the z-score is -0.859. Regarding GGAUCUUCUACACAGUAAATT against Ppp2r3d, the z-score was -0.0431.

On to GGCAAAAUAUUGCACAGCGTT against Tsga10, for which the z-score was -0.474. Consider CCUGGCCAUGUCGAAAGAUTT against Pla2g6, for which the z-score was 0.716. In the case of GGAGUUGUCUACCAAAGUUTT against Reep5 it was 0.609. For the sequence GGCCUGUGGAAGAAAUACGTT against Pdhb, the z-score is 1.82. In the case of GCUCCAGAUGUUCAGAGCUTT against Fbxo9, the z-score was -2.43 (active).

As for GGAGAUUGGCUUCCAGAAATT against Slc38a7, the z-score is 0.494.

Regarding GCAGUCUUUUGGAUAGGUUTT against Ccni, the z-score is 0.86.

For the sequence GGCAAGAAGGACAAUGAGUTT against Mb21d2, the z-score is -2.82 (active).

Turning to GCUCGAUCAUGGGCCUAUATT against Crls1, the z-score was -0.189. As for GGAGAAGAAGCUGGACCAGTT against Atp5o, the z-score is 0.348. In the case of GCUAAACUCCACCAAGACATT against Grid2ip it was 0.338; in that of GGACAACAUAUUCUGAUAATT against Stmnd1, 1.68; in that of GGGCAUCUUGUAUAUCUGGTT against Spata33, 0.363. As to GCUACGCAUUGAGGAGCUATT against Pkn1, the z-score was 0.168. Next, CCAUUCCCGCAUCCAUGUGTT against Zfp672: -2.23 (active). ACCUCAAGACAGUGCAAAUTT against H2bc4: the z-score was -1.41. Consider CCAGGAUCAUUCUUCUGAATT against Chrna7, for which the z-score was -0.563. Take GCUCAUUAACGAGAAAGUGTT against Atxn7l2: the z-score was -0.991. Regarding GGUGGACUCAUUCUAAUACTT against Nudt1, the z-score was -1.06. Next, GGUCUGUGACGAGAAGCUATT against Rab4a: -1.43; GGGAAGUGACCAUCAAGAATT against Slc8a3: 2.56 (active).

Regarding GGAGCACAGUCUCAUGAAUTT against A130014H13Rik, the z-score was -1.44. As for GGAAACUGAGCUUAAGAUUTT against Cald1, the z-score was 1.2. As to GGAGGUGUUCAUUGAAGUCTT against Nudcd2, the z-score is -0.356. Next, GCAUCGACAACCUCUCUAGTT against Hba-x: 3.15 (active). For GGCAGAGAGAUGUUACAAGTT against Ccl8, the z-score was 0.408. In the case of GGAGGAUGGUGCCAACAUUTT against Psmc3 it was -2.02 (active).

On to GGGCAAACCAGUUAGCAGATT against Atxn2, for which the z-score was 0.278.

Regarding GCUGAAGGGUCUCGUAUUGTT against Hes2, the z-score was 0.262.

Regarding GGUGGUUUAACUGGAUAUUTT against Paip2b, the z-score is -1.95. As for GGUUUAUUGUAAUGGCUAATT against Olfr1271, the z-score was 0.452. As for GGCUUCCAGUAAUGACAAUTT against Vwc2l, the z-score is -1.67. Next, GGAGGCAGAUGCUGGAAUCTT against Defb3: 4.19 (active); GGAUGAGAAUGGUUAUACUTT against Asz1: 0.328; CCGUAGUAUCCACUGAUUGTT against Olfr1322: -0.34.

On to GGUAAAAUUGUCCAAGGAATT against Clec2i, for which the z-score was -0.109. Regarding GGUGGAAUGAUAGUGUUCATT against Neurl1b, the z-score is 1.67. In the case of GAUGCACACGUGGGAAGACTT against Cdpf1 it was 2.25 (active); in that of CGAGUAUCCCGUCAAGUUGTT against 6820408C15Rik, -0.699. For GGUCUUCAAGAACUGUAGCTT against Bcl11b, the z-score was 1.09.

On to GGUAACGGGACCAACACUUTT against Otop3, for which the z-score was 1.26.

In the case of GGAUUGUCAGAGAAAGAGATT against Syt3, the z-score is -0.751. For GCCCAACGUGGUGUACAUUTT against Gask1b, the z-score was 4.04 (active). In the case of GGCACAUACGCUAUGAAGCTT against Prl2c5, the z-score is -0.0959. GGACCCUGCUUUUUAAAAATT against Harbi1: the z-score is 0.293. For GGUAGAAGUGAAAAAGAUATT against Bhmt, the z-score is -0.386. Consider CCAGUGGAAAUAACUUGUGTT against Fam53a, for which the z-score was 1.58. Next, GGUACGAAGGAAAAUUUACTT against 2810407A14Rik: 2.72 (active). As for CCCAGAUGGAUUUUUGCAUTT against Gm10413, the z-score was 0.102. Turning to GCUAAAAACAACUAGGAAATT against Wdr60, the z-score is 0.391. Next, GCAUAAUGGAUGGAAAGUCTT against Tasp1: 1.1; CCCGGAAACAACACAUUGCTT against Tyrobp: 2.88 (active); GGAAAGAAGCAACCACUUCTT against 4833439L19Rik: 0.403.

For CCAAGUGGGAUUUGCCAACTT against Ifi47, the z-score is -1.68. For GGUGCAGAGCUUGAGAUGATT against Anks3, the z-score was -0.729. For the sequence GGAACACAAAGGUAAGAAATT against Raf1, the z-score is 0.0798. CGUGCUUAGCAAUCUGAAUTT against Bcl6b: the z-score was 2.44 (active).

With GCCAUCAUCUUUGUUUAGUTT against Gm4952, the z-score was -0.684. For CCUGGGCCUUAACAAGAAGTT against Upf1, the z-score was -1.32. As for CCGUUGGAUACUGUAGUUCTT against Gpr152, the z-score is 0.023. For GGACAAGAAUAAGUACAACTT against Rpl5, the z-score was -0.918. In the case of CCCAAAUGAUUGGAUCUGUTT against Cd40lg, the z-score was 0.273.

In the case of GGUAUUGAUGCCAAAUUAATT against Plekha5, the z-score is 1.38. Consider CCAAACAACCAGCUAAUAUTT against Mia3, for which the z-score was -0.375. Turning to GGCAAACAUGAAUCUUACCTT against Cyth4, the z-score is -0.375.

Take GGCUUUAUAUGAAACUCCUTT against Acrv1: the z-score is -2.01 (active).

As to CCAAGCUUAUUGACAAUGATT against Spta1, the z-score is 0.213. With GGAGAUUCAGAAUUACUGATT against Krit1, the z-score is -0.818. GGCCGAAGCAUCUUCAAGATT against Wdr24: the z-score is 1.88. For GGAAGUGGACCAUUUCUUUTT against Olfr1359, the z-score was 0.719. With CCAACAUCGAGCUAGCCACTT against Psma5, the z-score was -2.28 (active). Take GGAGGCACAGAGAUUGAAGTT against Sry: the z-score was 0.247. As for GCUUCCAAGAUGGAACUACTT against Psmb10, the z-score was 0.657.

Take GGAGAGAGGGAAAAAAGAATT against Sox4: the z-score is -0.317. In the case of GGAAUGCAGAAAUGAAAAATT against Olfr1234 it was -0.909; in that of CCGCUACAGGUUUACCAAGTT against Rhox8, 0.129; in that of GCCUUUCAACUCACCAGCCTT against Zfp574, 0.617. CCUAGACUUGAACAAACACTT against Lsm12: the z-score was -2.11 (active). For GGGUCUCUAAGUGCUCCGUTT against Sfxn2, the z-score was 0.433. As for CCCUCAAUCUAACAGUGCATT against Dsg1b, the z-score was 0.75. Next, “GCUAAGUGCUCGAAUCCGATT against Cnppd1”: -0.326. With GGAUCAUUGACAGUGAAUATT against Blk, the z-score is -1.35. Take UGCUGUGGUCACUCCCAUGTT against Olfr457: the z-score is -2.04 (active). GGGCUAUGUACCCUAUAAUTT against Eps8l1: the z-score is -1.37.

With GGAAAAGGGUCGUGCCUGUTT against Gm9991, the z-score was -0.07.
